We go through 18 compounds from the supplement of paper PMC11150407.

SMILES strings stand for the structures. Structures can show the parent of a compound that is named as a salt. The whole screen tested about 2,100 compounds, of which about 180 (8.6%) showed an effect of 50% or more. The sample as a whole holds a higher share of strong results than the screen did.

The subject of the assay is MOLM1 and UCSD/AML1 (averaged). The assay is described as follows: cell viability relative to DMSO control (POC); higher = less growth inhibition. Particulars: 1 µM; 72 h. The method, then: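 Primary viability screen in the 3q26 EVI1-high AML cell lines MOLM1 and UCSD/AML1 (1.5e3 cells/well, 384-well), compounds at 1 uM for 72 h. ATP CellTiter-Glo read-out given as percent of viable cells over DMSO control (POC), averaged over duplicates. DMSO was the negative control and 5 uM etoposide the positive control. This mapping covers the MicroSource Spectrum and Selleck anticancer libraries (drug names).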
As usually defined, the cell viability is a read-out of living cells in per cent, often relative to untreated cells. Consider `OCC(O)C(O)C(O)C(O)C(O)CO` (stereo not drawn), for which the cell viability is 102%.

In the case of `COc1ccc2c(c1)OC/C(=C/c1ccc(OC)c(OC)c1)C2=O`, the cell viability worked out at 108%.

Turning to `COc1ccc2c(c1)OC/C(=C\c1ccc(OC)c(O)c1)C2=O`, the cell viability was found to be 18.3%.

For the compound `COc1ccc2c(c1)OCC(Cc1ccc(OC)c(OC)c1)C2=O` (stereo not drawn), the cell viability was 112%.

Take `COC(=O)[C@@H]1OC(=O)C2OC23[C@@]1(C)CCC1[C@]2(C)C(C[C@H](O)[C@]13C)C(C)(C)[C@H](OC(C)=O)C[C@@H]2OC(C)=O` (stereo partly drawn) [7beta-HYDROXY-7-DESACETOXYKHIVORINIC ACID, METHYL ESTER]: the cell viability was found to be 111%.

`COC(=O)C[C@H]1C(C)(C)C2(O)OC34CC2C(=O)[C@]1(C)C3CC[C@]1(C)C4=CC(=O)O[C@H]1c1ccoc1` (stereo partly drawn) [8beta-HYDROXYCARAPIN, 3,8-HEMIACETAL]: the cell viability was 89%.

Take `CC(C)CC(NC(=O)OCC1c2ccccc2-c2ccccc21)C(=O)O` (stereo in doubt): the cell viability amounted to 105%.

`CC(=O)[C@]1(O)Cc2c(O)c3c(c(O)c2[C@@H](O[C@H]2C[C@H](N)[C@H](O)[C@H](C)O2)C1)C(=O)c1ccccc1C3=O` [Idarubicin HCl]: the cell viability stood at 1.49%.

`COc1cccc2c1C(=O)c1c(O)c3c(c(O)c1C2=O)C[C@@](O)(C(=O)CO)C[C@@H]3O[C@H]1C[C@H](N)[C@H](O)[C@H](C)O1`: the cell viability was determined as 1.67%.

As to `COc1cccc2c1C(=O)c1c(O)c3c(c(O)c1C2=O)C[C@@](O)(C(=O)CO)C[C@@H]3O[C@H]1C[C@H](N)[C@H](O)[C@H](C)O1` [Doxorubicin (Adriamycin)], the cell viability came to 1.61%.

Take `COc1cccc2c1C(=O)c1c(O)c3c(c(O)c1C2=O)C[C@@](O)(C(C)=O)C[C@@H]3O[C@H]1C[C@H](N)[C@H](O)[C@H](C)O1` [Daunorubicin HCl (Daunomycin HCl)]: the cell viability was determined as 1.38%.

Take `COc1cccc2c1C(=O)c1c(O)c3c(c(O)c1C2=O)C[C@@](O)(C(=O)CO)C[C@@H]3O[C@H]1C[C@H](N)[C@@H](O)[C@H](C)O1` [Epirubicin Hydrochloride]: the cell viability worked out at 1.66%.

In the case of `COc1cccc2c1C(=O)c1c(O)c3c(c(O)c1C2=O)C[C@@](O)(C(=O)CO)C[C@@H]3O[C@H]1C[C@H](N)[C@@H](O)[C@H](C)O1`, the cell viability came out at 5.86%.

Turning to `COc1cccc2c1C(=O)c1c(O)c3c(c(O)c1C2=O)C[C@@](O)(C(C)=O)C[C@@H]3O[C@H]1C[C@H](N)[C@H](O)[C@H](C)O1`, the cell viability stood at 1.85%.

Consider `CCCCCCCCCCCC[C@@H](C(=O)O)[C@H](C)C(=O)O`, for which the cell viability was 96%.

As for `Cc1cc(O)cc(=O)o1`, the cell viability is 112%.

As to `O=C1C=C(O)C(=O)c2ccccc21`, the cell viability was found to be 92.9%.

Regarding `CC(=O)OCC(=O)[C@@]1(O)CC[C@H]2[C@@H]3C[C@H](C)C4=CC(=O)C=C[C@]4(C)[C@H]3[C@@H](O)C[C@@]21C` [6alpha-METHYLPREDNISOLONE ACETATE], the cell viability is 65%.
